14-3-3g Raf – alters human 14-3-3 gamma binding to Raf peptide | FP, 14-3-3gamma / TMR-pS259-Raf peptide binding | inhibition, % at 40 µM | 160,000 compounds, 0.19% hits; in the data active = inhibition above about 30%;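 note: 0% = protein plus tracer without compound and 100% = blank with tracer alone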
Target sequence (P61981 whole entry, looked up): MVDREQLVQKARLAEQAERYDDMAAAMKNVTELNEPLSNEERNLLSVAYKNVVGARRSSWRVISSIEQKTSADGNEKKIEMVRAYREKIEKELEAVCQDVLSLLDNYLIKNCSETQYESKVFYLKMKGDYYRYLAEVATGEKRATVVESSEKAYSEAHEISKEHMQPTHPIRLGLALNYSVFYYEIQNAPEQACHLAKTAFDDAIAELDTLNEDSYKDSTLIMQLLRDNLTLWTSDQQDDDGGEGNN
Numbers without * were called inactive; ! = not confirmed by another sample. This is one part of a sample in which hits are shown more often than they occur.

SMILES | 14-3-3g Raf
O=C(CCn1c(=S)[nH]c2ccsc2c1=O)NC1CCCCC1 | -6
CC(C)Nc1cc2c(NC(C)C)onc2c2c1C(=O)c1ccccc1C2=O | 87*
COc1cccc(CNC(=O)c2ccc(CNS(=O)(=O)c3ccc(C)cc3)cc2)c1 | 34*
CC(C)(C)n1cnc2cc(NCc3ccccn3)ccc21 | 32*
CCOC(=O)N1CCC(NC(=O)CSCc2nc(-c3ccc(OC)c(OC)c3)oc2C)CC1 | 61*
COc1ccc(C2CC(C(F)(F)F)n3nc(C(=O)NCCc4ccccc4)c(Cl)c3N2)cc1 (stereo not given) | -5
O=C(NC1CCCCCC1)c1c(O)c2ccccc2[nH]c1=O | -6
O=C(CCCn1c(=S)[nH]c2ccc(Br)cc2c1=O)NCCCN1CCOCC1 | -4
CSc1nnc2c(n1)OC(c1ccsc1)Nc1ccccc1-2 (stereo not given) | -3
NC(=O)c1cc(N)ccc1N1CCCC1 | 31*
Cc1csc(NC(=O)CSc2nc(-c3cccs3)cc(-c3cccs3)c2C#N)n1 | -26
Cn1cnc2cc(NCc3ccccn3)ccc21 | 3
CC(=O)N1CCc2cc(S(=O)(=O)NCc3ccccc3Cl)ccc21 | 0
Cc1c(Cl)c(C)c([N+](=O)[O-])c(O)c1C=Nc1ccc(C(=O)O)cc1 | 45*
COc1ccc(OC)c(C2C3CN(C(C)C)CC=C3C(C#N)=C(N)C2(C#N)C#N)c1 (stereo not given) | -27
O=C(CCn1c(=O)[nH]c2ccsc2c1=O)NC1CCCCC1 | -5
CCCc1ccc(O)c(N=Cc2cc(Br)cc(OCC)c2O)c1 | -134
CC1=C(C(=O)OCCOc2ccccc2)C(c2cccc([N+](=O)[O-])c2)NC(=O)N1C (stereo not given) | -2
O=C(Nc1sc2c(c1C(=O)Nc1cccc3ccccc13)CCC2)c1ccc(Br)cc1 | -29
CC(=O)c1c(C(C)=O)c(C)n(-c2ccc(C)c(NC(=O)c3ccc(F)cc3)c2)c1C | 32*
Cc1ccccc1N(C)S(=O)(=O)c1ccc2[nH]cc(C(=O)NCC3CCCO3)c(=O)c2c1 (stereo not given) | -6
N#Cc1c(N=Cc2cc([N+](=O)[O-])ccc2O)sc2c1CCCC2 | -13
Cc1ccc(C=Nc2sc3c(c2C#N)CCC3)cc1 | -31
Cc1ccc(C2C3CN(C(C)C)CC=C3C(C#N)=C(N)C2(C#N)C#N)cc1 (stereo not given) | 36*
O=C(O)CCCNc1cc(N2CCC3(CC2)OCCO3)c2noc3c2c1C(=O)c1ccccc1-3 | -52
SMILES | 14-3-3g Raf
Cc1ccc(NC(=O)c2sc3nc4c(cc3c2N)CCCC4)c(C)c1 | -3
N#Cc1c(/N=C/c2ccco2)sc2c1CCCCC2 | -7
COc1cccc2c1C(=O)c1c(O)c3c(c(O)c1C2=O)C[C@@](O)(C(=O)CO)C[C@@H]3O[C@H]1C[C@H](N)[C@H](O)[C@H](C)O1 | 57*
Cc1cccn2cc(-c3cccc(NC(=O)CC(C)C)c3)nc12 | -10
COc1cc(C(=O)Nc2nc3c(s2)C(=O)CC(C)(C)C3)c([N+](=O)[O-])cc1OC | -13
Brc1cccc(C=Nc2ccnc3ccccc23)c1 | -5
COc1ccc2cc(C34CC5CC(CC(C5)C3)C4)ccc2c1 | -1
CCC(=O)Nc1ccc2oc(-c3ccccc3F)nc2c1 | -77
NC(=O)C1CCN(C(=O)c2cccn3c(=O)c4ccccc4nc23)CC1 | -11
Cc1cccc(Nc2ncc([N+](=O)[O-])c(Nc3cccc(C)c3)n2)c1 | 7
CCCSc1nnc2c(n1)OC(c1ccsc1)Nc1ccccc1-2 (stereo not given) | 64*
Cc1cc(=O)oc2c(CN(CC(C)C)CC(C)C)c(O)ccc12 | -18
CCC(C)OC(=O)C1=C(C)NC2=C(C(=O)CC(c3ccc(OC)cc3)C2)C1c1ccc(OC)c(OC)c1 (stereo not given) | -11
O=C1c2ccccc2C(=O)c2c1oc1c3c(ccc21)OCN(CCCN1CCOCC1)C3 | -14
COc1cc(C=Nc2ccc(O)cc2)ccc1OC(=O)CC1SC(=O)NC1=O (stereo not given) | 103*
CCOc1ccc(N(C)S(=O)(=O)c2ccc3[nH]cc(C(=O)NCc4ccccc4)c(=O)c3c2)cc1 | -12
COc1cc(-c2nc3ccccc3c(=O)n2Cc2ccc(C(C)(C)C)cc2)cc(OC)c1OC | -1
COc1ccc(OC)c(C2C(C(=O)Nc3ccc(Br)cn3)=C(C)NC3=C2C(=O)CCC3)c1 (stereo not given) | 1
O=C1c2ccc(N3Cc4ccccc4C3)cc2C(=O)N1c1ccccc1 | -10
Cc1cc([N+](=O)[O-])c2nc(NC(=O)c3ccc([N+](=O)[O-])cc3)sc2c1 | 2
CC(C)CC(=O)N1CCN(S(=O)(=O)c2ccc(Br)cc2)CC1 | 12
C=CCn1c(SCc2ccc(Cl)cc2)nc2cc(C(=O)NCC3CCCO3)ccc2c1=O (stereo not given) | -8
O=C(CN(Cc1ccccc1)S(=O)(=O)c1ccc(F)cc1)NCc1ccccc1 | 3
COc1ccc(OC)c2c(N3CCCCC3)cc(C(F)(F)F)nc12 | -4
CCc1ccccc1N(C)S(=O)(=O)c1ccc2[nH]cc(C(=O)O)c(=O)c2c1 | 63*
SMILES | 14-3-3g Raf
CCOc1cc(C2Nc3ccccc3-c3nnc(SC)nc3O2)cc(Br)c1OCC (stereo not given) | -106
Cc1ccc(N(Cc2ccc(C(=O)NCC(C)C)cc2)S(C)(=O)=O)cc1C | -2
COc1ccccc1-n1c(C=Cc2c(C)[nH]c3ccccc23)nc2ccccc2c1=O | -1
Cc1nc(Cl)c(C(=O)N(C)C)c(C)c1Cl | -3
CN1C(=O)c2cccc(NCCCCN3C(=O)c4ccccc4C3=O)c2C1=O | 0
COc1ccc(Br)cc1CNC(=O)c1ccc(Sc2ccc(Cl)cc2)c(NC(C)=O)c1 | -5
O=C(Nc1ccc([N+](=O)[O-])cc1Br)C(Cc1ccc([N+](=O)[O-])cc1)N1C(=O)c2ccccc2C1=O (stereo not given) | -1
CCCCn1c(C=Cc2ccccc2)nc2ccccc21 | -1
Cc1c(Cl)c(C)c([N+](=O)[O-])c(O)c1C=Nc1ccc(Br)cc1 | -2
COc1ccc(S(=O)(=O)Nc2c(C)cc(O)c(S(=O)(=O)c3ccccc3)c2C)cc1 | 0
CCOC(=O)c1c(NC(=O)CN2CCOCC2)sc2c1CCCC2 | -8
O=C(O)c1ccc2c(c1NCCO)C(=O)c1ccccc1C2=O | 31*
C=CCn1c(SCC(N)=O)nc2sc3c(c2c1=O)CCCC3 | -11
Oc1ccc(N=Cc2ccc(OCc3ccccc3)cc2)cc1 | 35*
Oc1ccc(Cl)cc1C=Nc1cc(C(F)(F)F)ccc1N1CCCCC1 | -6
CC1CCCC(NC(=O)C2N(Cc3cccnc3)C(=O)C3C(C(=O)Nc4ccc(Cl)cc4)C4C=CC32O4)C1C (stereo not given) | -26
COc1cc(C(=O)Oc2c(S(=O)(=O)c3ccccc3)c(C)nn2-c2ccccc2)cc(OC)c1OC | 3
Brc1ccc(C=Nc2nc3c(s2)CCCC3)cc1 | -6
CC1CCCC(C)N1CCNC(=O)c1cccn2c(=O)c3c4c(sc3nc12)CCCC4 (stereo not given) | 1
O=C(NCc1cccs1)c1ccc(CS(=O)c2ccccc2)o1 (stereo not given) | -7
O=C1c2cccc3c(N4CCCCC4)ccc(c23)C(=O)N1CCCO | -18
CCCc1oc2c(cc(NS(=O)(=O)c3ccccc3)c3ccccc32)c1C(=O)OCC | -13
Cc1nn(Cc2ccc(Cl)cc2)c(C)c1NC(=O)c1noc2c1CC(C(C)(C)C)CC2 (stereo not given) | 0
CCN1CCN(Cc2c(O)c(Cl)cc3c(C)cc(=O)oc23)CC1 | 17
CC(=O)c1cccc(NC(=O)c2cc(-c3ccc(C)s3)nc3ccccc23)c1 | -3
CC1(C)CC(=S)C=C(N2CCCCC2)C1 | 125*
N[C@@H](Cc1ccc(O)c(O)c1)C(=O)O | -7

Screening results deposited in PubChem BioAssay by Emory University Molecular Libraries Screening Center.
